Screening results from PubChem BioAssay.
The list is not random: actives were taken first. Their share in the collection is about 3.5%.
Pf apPOL block – Pf-apPOL DNA polymerase inhibition. Recombinant Pf-apPOL, molecular beacon fluorescence, 1.5 h. inhibition, % at 10 µM. AID 1794808. 210,000 compounds, 0.25% hits
mHTT-CaM PPI inh – inhibitors of human mutant huntingtin-calmodulin interaction; AID 1671202; AlphaScreen His-mHTT/GST-CaM binding, luminescence; P42858; 190,000 compounds, 3.6% hits; inhibition, % at 15 µM;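 also: 0% = both proteins with DMSO and 100% = one protein alone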
Numbers without * were called inactive. Rule as the data show it: active = inhibition above about 50%; inactive = the rest.

How did CCn1ncc(CN(C)C(=O)C2CN(C(=O)c3ccccc3)CC23CCCCC3)c1C (stereo not given) do in these assays?
Pf apPOL block: 2; mHTT-CaM PPI inh: 13

Results for CC(C)C(NC(=O)C1CCN(c2ccc(N3CCCCC3)nn2)CC1)c1cccs1 (stereo not given) ?
Pf apPOL block: -8; mHTT-CaM PPI inh: 1

How did CC(=O)NCc1csc(C2CCN(C(=O)c3cccc(C)c3)CC2)n1 do in these assays?
Pf apPOL block: -1; mHTT-CaM PPI inh: 0

Results for Cc1ccsc1C(=O)N1CCC(O)(c2ccccc2)C(N(C)C)C1 (stereo not given) ?
Pf apPOL block: -6; mHTT-CaM PPI inh: 2

Results for Cc1ccc(C(=O)N2CCCC2COc2ccc(C(=O)N3CCCC3)cc2)cc1 (stereo not given) ?
Pf apPOL block: 6; mHTT-CaM PPI inh: 4

Results for O=c1c2cn[nH]c2nc(SCc2cccc([N+](=O)[O-])c2)n1-c1ccc(Cl)cc1 ?
Pf apPOL block: -5; mHTT-CaM PPI inh: 33

Results for Cc1sc(NC(=O)CN2CCN(c3ccccc3)CC2)c(C#N)c1C ?
Pf apPOL block: 5

How did COc1cccc(Nc2ncc3c(n2)CCN(Cc2ccc(N(C)C)cc2)C3)c1 do in these assays?
Pf apPOL block: -4; mHTT-CaM PPI inh: 73*

Results for N/C(=N\OS(=O)(=O)c1ccccc1)c1ccccn1 ?
Pf apPOL block: 1; mHTT-CaM PPI inh: inactive

What do the screens show for `COc1cc(C(CCN2CCCC(C)C2)c2c(OC)cc(OC)c3c(-c4ccccc4)cc(=O)oc23)cc(OC)c1OC` (stereo not given)?
Pf apPOL block: -9; mHTT-CaM PPI inh: 87*

Results for O=C1/C(=C/c2cccnc2)CS/C1=C\c1cccnc1 ?
Pf apPOL block: 3; mHTT-CaM PPI inh: 20

What do the screens show for `CCCCNC(=O)C1CCCN(c2ccc(N3CCOCC3)nn2)C1` (stereo not given)?
Pf apPOL block: -4; mHTT-CaM PPI inh: 0

What do the screens show for `Cc1ccc2nc(NC(=O)CSc3ccc(-n4cccn4)nn3)sc2c1`?
Pf apPOL block: -3; mHTT-CaM PPI inh: -13

How did O=C1OCCN1C(=O)[C@H]1[C@H](c2ccccc2)C(c2cccc(Cl)c2)=NN1c1ccc(Br)cc1 do in these assays?
Pf apPOL block: 3; mHTT-CaM PPI inh: -76

What do the screens show for `N#CC1=C(N)C(C#N)(C#N)C(c2ccc(O)cc2)C2CCCC=C12` (stereo not given)?
Pf apPOL block: -4; mHTT-CaM PPI inh: -3

How did N#CC1=C(N)Oc2n[nH]c(-c3ccccc3)c2C1c1cccc([N+](=O)[O-])c1 (stereo not given) do in these assays?
Pf apPOL block: -4; mHTT-CaM PPI inh: 11

Results for O=C(O)CN1C(=O)C(=Cc2ccccc2O)SC1=S ?
Pf apPOL block: 0; mHTT-CaM PPI inh: 17

Results for O=C(c1ccncc1)N1CCC(n2nc(-c3ccsc3)ccc2=O)CC1 ?
Pf apPOL block: -6; mHTT-CaM PPI inh: 16

How did Cc1ccccc1-c1nc2cc(NC(=O)c3ccc([N+](=O)[O-])cc3)ccc2o1 do in these assays?
Pf apPOL block: -5; mHTT-CaM PPI inh: 3

How did O=C(Cn1[nH]c2c(cnc3ccc(F)cc32)c1=O)Nc1ccc(Br)cc1 do in these assays?
Pf apPOL block: 0; mHTT-CaM PPI inh: 64*

Results for O=C(O)c1ccc2nc(-c3cccc(-c4nc5ccc(C(=O)O)cc5[nH]4)c3)[nH]c2c1 ?
Pf apPOL block: 20

How did COc1cccc(CC(=O)Nc2nnc(C3CC(=O)N(c4ccccc4)C3)o2)c1 (stereo not given) do in these assays?
Pf apPOL block: -3; mHTT-CaM PPI inh: 87*

Results for COC(=O)CNC(=O)NCCC1CCN(S(=O)(=O)c2ccc(C)cc2)CC1 ?
Pf apPOL block: -5; mHTT-CaM PPI inh: 39

How did CC(=O)N1c2ccccc2NC2=C(C(=O)CC(c3ccc(Cl)c(Cl)c3)C2)C1c1cccnc1 (stereo not given) do in these assays?
Pf apPOL block: -7; mHTT-CaM PPI inh: 83*

What do the screens show for `CC(C)c1nc2c(c(=O)n1CC(=O)Nc1cccc(F)c1)CCN(Cc1ccccc1)C2`?
Pf apPOL block: -4; mHTT-CaM PPI inh: 84*

What do the screens show for `OC1(C(F)(F)F)CC(C=Cc2ccc3c(c2)OCO3)=NN1` (stereo not given)?
Pf apPOL block: -17

What do the screens show for `CC(O)CN(CC(C)O)CC(O)COC12CC3CC(CC(C3)C1)C2` (stereo not given)?
Pf apPOL block: 2; mHTT-CaM PPI inh: -5

What do the screens show for `COc1ccc(N(CC(=O)NCc2ccccn2)S(=O)(=O)c2ccc(C)cc2)cc1`?
Pf apPOL block: 1; mHTT-CaM PPI inh: -1

What do the screens show for `Cc1ccc(C2CC(C(F)(F)F)n3nc(C(=O)Nc4cccnc4)cc3N2)cc1` (stereo not given)?
Pf apPOL block: -2; mHTT-CaM PPI inh: 8

Results for CN(C)CCNC(=O)C1CCN(Cc2cc3ccccc3n2Cc2ccccc2)CC1 ?
Pf apPOL block: 5; mHTT-CaM PPI inh: 100*

What do the screens show for `Cn1c(N2CCC(C(=O)Nc3ccc4c(c3)OCCO4)CC2)cc(=O)n(C)c1=O`?
Pf apPOL block: 2; mHTT-CaM PPI inh: 57*

How did Cc1cc(N2CCN(C)CC2)nc2ccc(NC(=O)/C=C/c3ccccc3Cl)cc12 do in these assays?
Pf apPOL block: 4; mHTT-CaM PPI inh: 93*
